# Target: Death-associated protein kinase 1 (Homo sapiens) (UniProt P53355)
# Conditions: at 1 µM
# Death-associated protein kinase 1 (Homo sapiens), sequence (P53355 whole entry, looked up): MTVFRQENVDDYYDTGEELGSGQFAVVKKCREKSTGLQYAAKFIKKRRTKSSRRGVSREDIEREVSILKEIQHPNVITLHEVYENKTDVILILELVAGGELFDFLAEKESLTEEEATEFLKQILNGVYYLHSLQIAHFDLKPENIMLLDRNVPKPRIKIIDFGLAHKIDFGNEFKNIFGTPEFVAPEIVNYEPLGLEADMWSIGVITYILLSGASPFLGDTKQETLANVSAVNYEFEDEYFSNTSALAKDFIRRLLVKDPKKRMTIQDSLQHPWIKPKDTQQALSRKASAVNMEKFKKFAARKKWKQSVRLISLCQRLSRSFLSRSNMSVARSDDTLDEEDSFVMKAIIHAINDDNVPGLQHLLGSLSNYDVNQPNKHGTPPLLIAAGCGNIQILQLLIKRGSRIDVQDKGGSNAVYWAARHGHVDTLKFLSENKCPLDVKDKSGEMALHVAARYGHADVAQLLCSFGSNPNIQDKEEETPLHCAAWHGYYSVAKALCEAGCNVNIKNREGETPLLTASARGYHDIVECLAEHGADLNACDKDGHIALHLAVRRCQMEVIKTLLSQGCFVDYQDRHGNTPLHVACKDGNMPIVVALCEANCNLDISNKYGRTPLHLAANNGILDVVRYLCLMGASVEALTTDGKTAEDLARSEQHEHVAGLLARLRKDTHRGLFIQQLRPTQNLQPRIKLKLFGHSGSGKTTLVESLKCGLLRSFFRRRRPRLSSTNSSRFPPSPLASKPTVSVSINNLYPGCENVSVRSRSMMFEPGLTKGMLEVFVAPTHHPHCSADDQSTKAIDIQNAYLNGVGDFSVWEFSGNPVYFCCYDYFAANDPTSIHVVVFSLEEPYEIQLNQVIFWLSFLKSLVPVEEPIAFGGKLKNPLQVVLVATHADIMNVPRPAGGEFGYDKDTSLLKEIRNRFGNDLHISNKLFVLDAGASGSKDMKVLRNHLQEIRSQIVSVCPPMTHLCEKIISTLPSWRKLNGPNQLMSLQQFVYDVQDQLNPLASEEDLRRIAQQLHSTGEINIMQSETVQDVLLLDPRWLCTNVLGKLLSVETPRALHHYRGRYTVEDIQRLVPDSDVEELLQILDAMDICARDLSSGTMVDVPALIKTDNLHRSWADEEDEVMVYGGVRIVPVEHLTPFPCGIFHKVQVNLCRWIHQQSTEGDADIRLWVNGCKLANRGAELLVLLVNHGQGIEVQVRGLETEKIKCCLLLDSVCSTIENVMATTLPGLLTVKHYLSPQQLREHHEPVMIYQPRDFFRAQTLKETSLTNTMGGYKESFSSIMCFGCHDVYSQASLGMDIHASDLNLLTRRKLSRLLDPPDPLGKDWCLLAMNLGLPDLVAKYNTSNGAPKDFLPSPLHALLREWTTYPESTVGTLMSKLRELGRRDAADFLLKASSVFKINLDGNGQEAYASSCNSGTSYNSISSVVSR
row,SMILES,residual activity
1,O=C1NC(=O)c2c1c1c3ccccc3[nH]c1c1[nH]c3cc(Br)ccc3c21,85%
2,CC(=O)c1ccc(N2CCOCC2)cc1O,111%
3,O=Nc1c(-c2c(O)[nH]c3ccccc23)[nH]c2ccccc12,91%
4,Cn1cnc2cc3c(Nc4cccc(Br)c4)ncnc3cc21,94%
5,O=C(CCCc1ccc(-c2ccccc2F)cc1)Nc1ccc(O)cc1,95%
6,COc1cccc(-c2cc(=O)c3ccccc3o2)c1N,81%
7,CC#CC(=O)Nc1cc2c(Nc3ccc(F)c(Cl)c3)ncnc2cn1,88%
8,O=C1C(Cl)=C(N2C(=O)CCC2=O)C(=O)c2ccccc21,91%
9,O=C1Nc2cc(Br)ccc2/C1=C1/Nc2ccccc2/C1=N\O,80%
10,Oc1c2ccccc2c2c3c(cccc13)N=N2,91%
11,c1ccc(-c2n[nH]cc2-c2ccnc3ccccc23)nc1,91%
12,Nc1n[nH]c2nc3ccccc3nc12,94%
13,CSc1nc(-c2ccc(F)cc2)c(-c2ccnc(NC(C)c3ccccc3)c2)[nH]1 (stereo unspecified),91%
14,CN(C)CCCn1cc(C2=C(c3c[nH]c4ccccc34)C(=O)NC2=O)c2ccccc21,106%
15,Cn1sc(=O)n(Cc2ccccc2)c1=O,80%
16,CO[C@@H]1[C@H](N(C)C(=O)c2ccccc2)C[C@H]2O[C@]1(C)n1c3ccccc3c3c4c(c5c6ccccc6n2c5c31)C(=O)NC4,63%

row,SMILES,residual activity
1,CC(=O)O/N=C1\C(=C2\C(=O)Nc3cc(Br)ccc32)Nc2ccccc21,98%
2,Nc1nc(Nc2ccc(S(N)(=O)=O)cc2)nn1C(=O)c1c(F)cccc1F,97%
3,COc1cc2ncnc(Nc3ccc(Oc4ccccc4)cc3)c2cc1OC,100%
4,CC(C)N(CCC(=O)c1ccc2ccccc2c1)Cc1ccccc1,86%
5,CC(C)(C)c1nc2c3ccc(F)cc3c3c(=O)[nH]ccc3c2[nH]1,8%
6,N#Cc1cnc2cnc(NCc3cccnc3)cc2c1Nc1ccc(F)c(Cl)c1,69%
7,O=C1NC(=O)/C(=C/c2ccc3c(c2)OC(F)(F)O3)S1,98%
8,c1ccc(-c2n[nH]c3c2oc2ccccc23)cc1,94%
9,O=[N+]([O-])c1ccc(-c2nc(-c3ccc(F)cc3)c(-c3ccncc3)[nH]2)cc1,74%
10,Oc1ccc(-c2nc(-c3ccc(F)cc3)c(-c3ccncc3)[nH]2)cc1,92%
11,Cc1cc(Nc2nc(-c3ccccc3)nc3ccccc23)n[nH]1,59%
12,O=C1Nc2ccc(Cl)cc2/C1=C/c1cc(Cl)c(O)c(Cl)c1,79%
13,CC(C)n1cnc2/c(=N/c3cccc(Cl)c3)nc(NCCO)[nH]c21,89%
14,COc1cc2ncnc(N3CCN(C(=O)Nc4ccc(Oc5ccccc5)cc4)CC3)c2cc1OC,90%
15,CCN1/C(=C/C(C)=O)Sc2ccc(OC)cc21,81%

# Source: ChEMBL document CHEMBL2218924, “A broad activity screen in support of a chemogenomic map for kinase signalling research and drug discovery” (Biochem J, 2013)
